The text below walks through data of PubChem BioAssay (NCATS).

Several values for one entry are separate records, joined by “and”; a condition that tells them apart may be missing. Identical values can stand only once. Results filed as inconclusive are left out. Activity calls are given as the source filed them. Unless noted, calls come from the whole dose curve; as a rule, active = well fitted curve in the direction sought with a large enough effect; inconclusive = small, poorly fitted or top-dose-only effect, or another doubt; inactive = no such curve, though single readings can be large; an effect the other way counts as inactive or inconclusive.

Assay [1] in a line: qHTS assay for small molecule antagonists of peroxisome proliferator-activated receptor delta signaling (AID 588535).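 Note: cells co-treated with a PPAR-delta agonist as stimulator during compound exposure.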 Particulars: HEK293T PPARd-UAS-bla, beta-lactamase FRET ratio, 18 h; 460 nm channel. In short, it runs like this:
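Titrations were run on PPAR-delta-UAS-bla HEK293T cells in charcoal/dextran-stripped serum, incubated 18 h at 37 C. CCF4 fluorescence (460/530 nm) after 2 h RT; Hill equation yields IC50 and maximal response.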
A general note: qHTS replaces the single test concentration by a dilution series.

Assay [2] deals with Peroxisome proliferator-activated receptor gamma (Homo sapiens) (UniProt P37231). As to the kind of experiment: qHTS assay for small molecule agonists of peroxisome proliferator-activated receptor gamma signaling (AID 588536; active = well fitted curve in the direction sought with a large enough effect in the signal ratio, with a control signal flat, not every such curve was filed as active; the % refers to the signal ratio;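 note: 0% = DMSO basal wells and 100% = rosiglitazone at 2 µM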). Particulars: HEK293 PPARg-UAS-bla, beta-lactamase ratio, 16 h, percent of rosiglitazone response, DMSO as zero; series mostly up to 76.7 µM. In short, it runs like this:
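Using GeneBLAzer HEK293 cells, response was quantified by CCF4 fluorescence and normalized between basal DMSO (0%) and rosiglitazone 2 uM (100%); curves yielded half-maximal stimulation concentration and efficacy.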

For assay [3] the target is unchanged. Put plainly: qHTS assay for small molecule antagonists of peroxisome proliferator-activated receptor gamma signaling (AID 588537; active = well fitted inhibition curve with a large enough effect in the signal ratio, with a control signal flat, not every such curve was filed as active; the % refers to the signal ratio;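 note: reporter cells co-stimulated with 50 nM rosiglitazone agonist during compound treatment; % of control where 0% means no effect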). Particulars: HEK293 PPARg-UAS-bla, beta-lactamase ratio, antagonist mode; series mostly up to 76.8 µM. In short, it runs like this: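 Antagonist-mode β-lactamase reporter screen run as a titration series. HEK293 PPARγ-UAS-bla cells are stimulated with rosiglitazone (50 nM final) for 16 h, then CCF4 is read at 460/530 nm. Data are scaled between DMSO and rosiglitazone and fitted to the Hill equation.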

Assay [4] deals with Vitamin D3 receptor (Homo sapiens) (UniProt P11473). Put plainly: qHTS assay for small molecule antagonists of vitamin D receptor signaling (AID 588541; calls by dose curve;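 note: receptor activated by calcitriol during compound treatment; % is set by controls: 0 for no effect and ±100 for the full control effect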). The note with it: HEK293T VDR-UAS-bla, beta-lactamase ratio, antagonist mode; series mostly up to 76.7 µM. In short, it runs like this:
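Antagonist-mode beta-lactamase reporter assay: HEK293T VDR-UAS-bla cells were exposed to titrated compound alongside 1-alpha,25-dihydroxyvitamin D3 at 3 nM final for 16 h. Values were normalized to the 50 nM agonist control and DMSO basal, with IC50 and efficacy from Hill equation fits.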

The target is the same in assay [5]. As to the kind of experiment: qHTS assay for small molecule agonists of vitamin D receptor signaling (AID 588543; calls by dose curve;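 note: 0% = DMSO basal and 100% = reference agonist control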). Particulars: HEK293T VDR-UAS-bla, beta-lactamase ratio, 16 h; series mostly up to 76.8 µM. In short, it runs like this:
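Agonist-mode beta-lactamase reporter: HEK293T VDR-UAS-bla cells in charcoal-stripped 2% FBS, compound series 16 h 37 C, CCF4 2 h RT. EC50 from Hill fit, scaled against DMSO and 50 nM calcitriol control.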

A short description of assay [6]: qHTS assay for small molecule agonists of retinoid X receptor alpha signaling (AID 588544; calls by dose curve;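 for activation: 0% = DMSO basal wells and 100% = reference agonist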). Particulars: HEK293T RXRa-UAS-bla, beta-lactamase reporter, 18 h; 530 nm emission.
Assay [7] has as its target Thyroid hormone receptor beta (Homo sapiens) (UniProt P10828). As to the kind of experiment: qHTS assay for small molecule agonists of thyroid hormone receptor beta signaling (AID 588545; calls by dose curve;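 note: 0% = DMSO only and 100% = 10 nM T3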). Particulars: TR-UAS-bla GripTite HEK 293, beta-lactamase ratio, agonist mode, 18 h; series mostly up to 76.7 µM. In a few lines: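 TR-UAS-bla GripTite HEK 293 cells (2500/well, medium with 2% charcoal/dextran FBS) were treated in agonist mode for 18 h at 37 C, titrated. Beta-lactamase was read by CCF4 ratio after 2 h; normalized to 10 nM T3 (100%) and DMSO, Hill-fitted for EC50 and efficacy.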

The nature of assay [8]: qHTS assay for small molecule antagonists of retinoid X receptor alpha signaling (AID 588546; active = well fitted inhibition curve with a large enough effect in the signal ratio, with a control signal flat, not every such curve was filed as active; the % refers to the signal ratio;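 note: cells stimulated with 9-cis-retinoic acid as agonist; % is set by controls: 0 for no effect and ±100 for the full control effect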). The note with it: HEK293T RXRa-UAS-bla, beta-lactamase ratio, antagonist mode; measured here: W530 green channel, cytotoxicity proxy. In a few lines:
(§1)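 Beta-lactamase reporter inhibition, read as CCF4 fluorescence ratio (ex 405, em 460/530 nm) after 2 h at RT. HEK293T UAS-bla cells, 2500/well, were stimulated with 9-cis-RA at 500 or 100 nM final alongside test compound for 18 h at 37 C.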

For assay [9], the target named is Retinoic acid receptor RXR-alpha (Homo sapiens) (UniProt P19793). Described as above. The note with it: HEK293T RXRa-UAS-bla, beta-lactamase ratio, antagonist mode. In a few lines: as §1
Assay [10] in a line: qHTS assay for small molecule activators of the p53 signaling pathway (AID 651743; active = well fitted activation curve with a large enough effect in the signal ratio, not every such curve was filed as active; the % refers to the signal ratio; note: % of control where 0% means no effect). The note with it: HCT-116 p53RE-bla, beta-lactamase FRET ratio, 16 h; activation: stronger effect = higher value. In a few lines:
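After 16 hours compound treatment at 37 C, HCT-116 cells stably expressing p53RE-driven beta-lactamase were loaded with LiveBLAzer B/G FRET substrate for 2 hours at room temperature. Fluorescence intensity served as the p53 activation read-out.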

Assay [11] can be described thus: qHTS assay for small molecule activators of the nuclear factor-kappa B (NF-kB) signaling pathway (AID 651749; active = well fitted activation curve with a large enough effect in the signal ratio; the % refers to the signal ratio; note: % of control where 0% means no effect). Particulars: NF-kB-bla ME-180 cells, beta-lactamase FRET ratio, 16 h; activation: stronger effect = higher value. In a few lines:
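Activation measured after 16 hr compound treatment at 37C, 5% CO2, of 2,000 ME-180 cells/well stably expressing an NF-kB response element–driven beta-lactamase reporter, via FRET-disruption fluorescence.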

Assay [12] can be described thus: qHTS assay for environmental chemicals that activate the Aryl hydrocarbon Receptor (AhR) signaling pathway (AID 651777). Note: % of control where 0% means no effect; nearly all actives have a fitted effect of over 15% in size. The note with it: 1A2-DRE human hepatoma cells, luciferase, 24 h; activation: stronger effect = higher value. In a few lines: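 Concentration–response screening used 1,200 1A2-DRE cells per well, 24 hr compound exposure (37 C, 5% CO2), and One-Glo luminescence as the AhR-driven CYP1A2 reporter signal.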

Assay [13] concerns the target Peroxisome proliferator-activated receptor alpha (Homo sapiens) (UniProt Q07869). Put plainly: qHTS assay for small molecule agonists of the peroxisome proliferator-activated receptor alpha (PPARalpha) signaling pathway (AID 651778). Note: % of control where 0% means no effect. The note with it: PathHunter PPARalpha complementation, chemiluminescence, 6 h; max response: stronger effect = higher value. In a few lines: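 Chemiluminescence from complemented enzyme reported PPARalpha activation in cells after 6 hr of compound treatment at 37 C. The detection reagent was incubated for 60 min at room temperature, and compounds were scored as agonists.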

Assay [14] can be described thus: qHTS assay for small molecule agonists of the antioxidant response element (ARE) signaling pathway measured by Nrf2-dependant transcriptional activity (AID 720636; active = well fitted curve in the direction sought with a large enough effect in the repeat runs; an effect the other way counts as inactive or inconclusive; note: % of control where 0% means no effect). The note with it: ARE-luc HepG2, Nrf2 luciferase reporter, 16 h; series mostly up to 92.4 µM. In short, it runs like this:
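Attachment 6 hr at 37 C, then compound versus DMSO vehicle for 16 hr in ARE-luc HepG2 cells (1% dialyzed FBS); luminescence recorded 30 min after ONE-Glo addition at room temperature.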

Assay [15] can be described thus: qHTS assay for small molecule agonists of the antioxidant response element (ARE) signaling pathway measured by Nrf2-dependant transcriptional activity - cell viability counter screen (AID 720653; active = well fitted curve in the direction sought with a large enough effect in the repeat runs; an effect the other way counts as inactive or inconclusive; note: % is set by controls: 0 for no effect and ±100 for the full control effect). The note with it: ARE-bla HepG2 viability, CellTiter-Glo ATP luminescence, 16 h; max response: stronger effect = lower value. In a few lines:
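Cytotoxicity counter screen: intracellular ATP quantified by CellTiter-Glo luminescence in the same ARE-bla HepG2 plates, after 16 h compound exposure and a 2 h beta-lactamase substrate step.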

Assay [16] is described as follows: qHTS assay for cell viability of HEK293 cells (AID 743288). Note: % is set by controls: 0 for no effect and ±100 for the full control effect; nearly all actives have a fitted effect of over 50% in size. The note with it: ATP luminescence (CellTiter-Glo), 18 h; max response: stronger effect = lower value. In a few lines:
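Readout is luciferase-coupled ATP content (CellTiter-Glo luminescence, 30 min room temperature) as a measure of metabolically competent cells. Parental HEK293 cells were plated 5 h or more before compound addition, then treated 18 h at 37 C.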

Assay [17] is described as follows: qHTS assay for cell viability of the p53RE-bla HCT-116 cell line (AID 743292). Note: % is set by controls: 0 for no effect and ±100 for the full control effect; nearly all actives have a fitted effect of over 55% in size. Particulars: p53RE-bla HCT-116 viability, ATP luminescence, 16 h; series mostly up to 95 µM. In short, it runs like this:
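Compound-exposed HCT-116 (p53RE-bla) cells, 4,000 per well, were kept 16 h at 37 C following a 5 h preincubation. Cell number was estimated from total ATP by CellTiter-Glo luminescence read after 30 min at room temperature.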

In assay [18] the target is Nuclear receptor subfamily 1 group I member 2 (Rattus norvegicus) (UniProt Q9R1A7). Put plainly: qHTS assay for small molecule activators of the rat pregnane X receptor (rPXR) signaling pathway (AID 651751; call rule not given here; note: 0% is about no effect). The note with it: rPXR reporter cells, luciferase (One-Glo), 24 h.
Assay [19] deals with Retinoic acid receptor RXR-alpha (Homo sapiens) (UniProt P19793). As to the kind of experiment: qHTS assay for small molecule agonists of retinoid X receptor alpha signaling (AID 588544).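 For activation: 0% = DMSO basal wells and 100% = reference agonist.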 Particulars: HEK293T RXRa-UAS-bla, beta-lactamase reporter, 18 h; series mostly up to 76.7 µM.
Assay [20] is described as follows: qHTS assay for small molecule activators of the human pregnane X receptor (PXR) signaling pathway (AID 720659; call rule not given here; note: 0% is about no effect). The note with it: DPX-2 HepG2 CYP3A4-luciferase, 24 h; series mostly up to 92.3 µM.

Peroxisome proliferator-activated receptor gamma (Homo sapiens), sequence (P37231 whole entry, looked up): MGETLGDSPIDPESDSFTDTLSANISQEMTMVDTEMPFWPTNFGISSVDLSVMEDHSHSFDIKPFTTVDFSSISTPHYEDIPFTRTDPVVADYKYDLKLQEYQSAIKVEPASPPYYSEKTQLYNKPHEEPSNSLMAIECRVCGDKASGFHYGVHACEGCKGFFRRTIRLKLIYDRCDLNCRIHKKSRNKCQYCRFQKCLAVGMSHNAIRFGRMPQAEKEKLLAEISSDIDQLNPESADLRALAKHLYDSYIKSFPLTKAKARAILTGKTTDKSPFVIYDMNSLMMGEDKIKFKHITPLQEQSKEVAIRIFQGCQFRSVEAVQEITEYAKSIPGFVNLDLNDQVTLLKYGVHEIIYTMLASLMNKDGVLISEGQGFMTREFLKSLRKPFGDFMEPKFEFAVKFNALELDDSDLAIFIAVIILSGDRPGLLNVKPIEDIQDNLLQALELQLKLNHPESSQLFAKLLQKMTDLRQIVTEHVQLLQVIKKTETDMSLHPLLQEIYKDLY
Retinoic acid receptor RXR-alpha (Homo sapiens), sequence (P19793 whole entry, looked up): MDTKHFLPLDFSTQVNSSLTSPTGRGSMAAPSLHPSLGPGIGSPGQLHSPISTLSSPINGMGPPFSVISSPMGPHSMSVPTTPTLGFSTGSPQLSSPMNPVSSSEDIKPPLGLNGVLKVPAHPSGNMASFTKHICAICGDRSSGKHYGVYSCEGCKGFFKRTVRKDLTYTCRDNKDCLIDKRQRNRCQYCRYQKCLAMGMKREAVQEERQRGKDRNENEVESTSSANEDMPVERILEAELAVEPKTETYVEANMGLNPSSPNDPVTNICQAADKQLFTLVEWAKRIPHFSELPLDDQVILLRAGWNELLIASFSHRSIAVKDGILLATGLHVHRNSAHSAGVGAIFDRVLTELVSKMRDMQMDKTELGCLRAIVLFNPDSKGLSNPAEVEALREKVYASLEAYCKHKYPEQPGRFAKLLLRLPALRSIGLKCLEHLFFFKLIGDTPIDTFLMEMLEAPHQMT
Peroxisome proliferator-activated receptor alpha (Homo sapiens), sequence (Q07869 whole entry, looked up): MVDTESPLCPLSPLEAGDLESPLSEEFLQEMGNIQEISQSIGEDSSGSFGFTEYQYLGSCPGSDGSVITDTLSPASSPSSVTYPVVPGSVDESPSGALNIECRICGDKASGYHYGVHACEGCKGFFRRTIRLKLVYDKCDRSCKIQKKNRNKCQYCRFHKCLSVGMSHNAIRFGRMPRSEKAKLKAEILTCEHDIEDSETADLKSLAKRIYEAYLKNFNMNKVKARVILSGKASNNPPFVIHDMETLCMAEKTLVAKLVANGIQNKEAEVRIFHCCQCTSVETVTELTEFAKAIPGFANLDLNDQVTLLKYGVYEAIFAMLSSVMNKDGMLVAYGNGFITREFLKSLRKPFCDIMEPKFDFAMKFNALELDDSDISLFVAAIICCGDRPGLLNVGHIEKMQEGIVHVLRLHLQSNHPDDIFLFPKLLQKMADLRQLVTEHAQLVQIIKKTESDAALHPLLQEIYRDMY
Thyroid hormone receptor beta (Homo sapiens), sequence (P10828 whole entry, looked up): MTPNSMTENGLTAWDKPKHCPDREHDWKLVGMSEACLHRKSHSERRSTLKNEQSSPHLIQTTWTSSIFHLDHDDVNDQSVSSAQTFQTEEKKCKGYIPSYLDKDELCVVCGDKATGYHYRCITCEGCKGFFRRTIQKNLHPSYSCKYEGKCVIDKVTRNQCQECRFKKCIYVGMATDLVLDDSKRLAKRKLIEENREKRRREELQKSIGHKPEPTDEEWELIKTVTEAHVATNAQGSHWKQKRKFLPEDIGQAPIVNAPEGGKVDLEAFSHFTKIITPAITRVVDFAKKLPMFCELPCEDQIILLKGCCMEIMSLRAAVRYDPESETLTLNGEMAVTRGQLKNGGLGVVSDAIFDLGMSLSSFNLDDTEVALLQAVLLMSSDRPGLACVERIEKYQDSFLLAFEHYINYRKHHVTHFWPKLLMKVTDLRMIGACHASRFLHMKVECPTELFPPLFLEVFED
Nuclear receptor subfamily 1 group I member 2 (Rattus norvegicus), sequence (Q9R1A7 whole entry, looked up): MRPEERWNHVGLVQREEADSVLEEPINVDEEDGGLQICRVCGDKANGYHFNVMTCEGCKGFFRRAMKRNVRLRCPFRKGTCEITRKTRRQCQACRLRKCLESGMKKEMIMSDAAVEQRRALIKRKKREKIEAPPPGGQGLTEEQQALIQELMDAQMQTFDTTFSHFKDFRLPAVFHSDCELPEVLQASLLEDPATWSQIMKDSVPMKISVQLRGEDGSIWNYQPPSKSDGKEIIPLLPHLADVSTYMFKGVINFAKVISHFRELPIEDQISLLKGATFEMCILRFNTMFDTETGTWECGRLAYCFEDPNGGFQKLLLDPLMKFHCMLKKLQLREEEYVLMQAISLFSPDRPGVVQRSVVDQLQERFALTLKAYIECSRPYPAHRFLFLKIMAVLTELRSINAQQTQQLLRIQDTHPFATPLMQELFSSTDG
Vitamin D3 receptor (Homo sapiens), sequence (P11473 whole entry, looked up): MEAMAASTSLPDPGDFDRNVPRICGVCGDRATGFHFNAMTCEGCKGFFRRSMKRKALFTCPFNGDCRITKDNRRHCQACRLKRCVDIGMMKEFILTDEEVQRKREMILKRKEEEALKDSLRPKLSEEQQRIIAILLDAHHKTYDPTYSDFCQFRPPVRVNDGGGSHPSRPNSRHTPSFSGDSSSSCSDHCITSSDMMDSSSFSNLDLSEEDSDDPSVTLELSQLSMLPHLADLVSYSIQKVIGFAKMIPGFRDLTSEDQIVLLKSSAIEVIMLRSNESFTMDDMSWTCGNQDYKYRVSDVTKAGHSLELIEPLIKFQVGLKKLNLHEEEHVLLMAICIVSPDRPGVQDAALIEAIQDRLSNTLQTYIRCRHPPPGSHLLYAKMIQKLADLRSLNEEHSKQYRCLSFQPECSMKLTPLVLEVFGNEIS

Take `c1ccc(B(c2ccccc2)c2ccccc2)cc1`: the max response in assay [1] is -3.44%; in assay [6], 7.43%; in assay [8], 3.4%; in [9] it was -24.3% (inactive); in [13], -0.443% (inactive); in assay [15], -1.71% (inactive). The max response in assay [16] is -15.9% (inactive); in assay [18], 1.02% (inactive). The result in [2] and in assay [5] was inactive. The Potency entry in assay [3], in assay [4], in assay [7], in [14] and in assay [17] was “inactive” each time. Further, the activation in assay [10] is -0.854% (inactive); in [11], -3.07% (inactive); in assay [12], 1.54% (inactive).

As to `Cl[Si](Cl)(Cl)c1ccccc1`, the max response in assay [1] is 13.6%; in assay [6], -15.8%; in assay [8], -7.94%; in assay [9] it was -5.52% (inactive); in [13], -2.31% (inactive); in assay [15] it was -8.94% (inactive). For the same compound, the max response in [16] is -13.3% (inactive); in assay [18], 1.77% (inactive). The result in assay [2], in [5] and in [20] was inactive. The Potency result in [3], in [4], in [19], in assay [7], in [14] and in [17] was “inactive” in each case. The figures for the activation in assay [11] and in [12] were -0.0547% (inactive) and -0.059% (inactive), respectively.

For the compound `O=C(O)C(Oc1ccc(Cl)cc1)Oc1ccc(Cl)cc1`, the max response in assay [1] is -2.46%; in assay [6], 4.78%; in assay [8], -7.28%; in assay [9], -10.5% (inactive); in [13], 4.93% (inactive); in assay [15], -5.82% (inactive). Further, the max response in assay [16] is -2.57% (inactive); in assay [18], -9.92% (inactive). Besides, the result in [5] and in assay [20] was inactive. Besides, the Potency entry in assay [19], in [7], in assay [14] and in [17] was “inactive” each time. Also, the activation is 2.64% (inactive) in assay [10], 0.776% (inactive) in assay [11] and -1.04% (inactive) in [12].

Turning to `FC(F)(F)c1ccc(Cl)c(Cl)c1`, the max response was 40.3% in [1]; -13.8% in assay [6]; 5.97% in assay [8]; -4.28% (inactive) in assay [15]; -13.4% (inactive) in [16]; -0.267% (inactive) in [18]. Moreover, the result in assay [2], in assay [5] and in assay [20] was inactive. Besides, the Potency entry in assay [3], in assay [4], in assay [7] and in assay [17] was “inactive” throughout. Besides, the activation is -5.24% (inactive) in assay [10], -0.0768% (inactive) in [11] and 3.72% (inactive) in [12].

For the compound `CN=C(N)NCC1CCOC1` (stereo not drawn), the max response is 42% in [1]; -7.78% in assay [6]; -4.8% in assay [8]; 8.29% (inactive) in assay [9]; -3.68% (inactive) and 0.552% (inactive) in assay [13]; -1.14% (inactive) in assay [15]. Also, the max response was -9.41% (inactive) in [16]; -8.95% (inactive) and -6.71% (inactive) in assay [18]. The outcome in assay [2] and in [20] was inactive. Also, the Potency result in assay [3], in assay [19], in [7], in assay [14] and in assay [17] was “inactive” throughout. The activation is 20.9% (inactive) and -3.95% (inactive) in [10]; -4.18% (inactive) in assay [11]; 14.3% (inactive) and -0.391% (inactive) in assay [12].
